Screening results from PubChem BioAssay.
A selection: hits, their analogues and other compounds. The true share with any hit is near 19%.
HT1080-NT tox – qHTS for induction of synthetic lethality in tumor cells producing 2HG: qHTS for the HT-1080-NT fibrosarcoma cell line; HT-1080-NT fibrosarcoma viability, CellTiter-Glo ATP luminescence, 48 h; Potency, µM (series often up to 46.1 µM), usual class: cytotoxic; 360,000 tested, 1.6% active;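 also: NT is the 2HG producing partner of a matched IDH1 knockdown line; nearly all actives have a fitted effect of over 55% in size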
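Toxicity toward the 2HG-producing NT line was scored as %Activity, normalised to DMSO and no-cell wells, from CellTiter-Glo luminescence after 48 hours' treatment.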
DT40 TDP1 CPT – qHTS for Inhibitors of human tyrosyl-DNA phosphodiesterase 1 (TDP1): qHTS in cells in presence of CPT | chicken DT40 Tdp1-/-;hTDP1 cells + 20 nM CPT, ATP luminescence, 48 h | Potency, µM (titrated, usually from 46.2 µM), hits mostly inhibitors | 420,000 tested, 12% active; also: nearly all actives have a fitted effect of over 55% in size
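Chicken DT40 Tdp1-/- cells complemented with human TDP1, 400 cells/well, exposed to compounds plus 20 nM camptothecin for at least 48 h at 37 C; viability read as ATP content by CellTiter-Glo luminescence.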
IL-1B inflam inh – qHTS for Inhibitors of Inflammasome Signaling: IL-1-beta AlphaLISA Primary Screen; THP-1 LPS/ATP IL-1B secretion, AlphaLISA, 16 h; hits give low values; activity change, % at 57.5 µM; 360,000 tested, 4.7% active; AID 743279, 2014; in the data active = activity change below about -50%; inconclusive = mostly about -30% to -49%
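Secreted IL-1B measured by AlphaLISA bead assay after 16 h compound exposure of THP-1 cells; compounds (final up to 57.5 uM) added 1 h before LPS (250 ng/mL) and ATP (1.25 mM) stimulation; lower signal means less secretion.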
HT1080 IDH1KD tx – qHTS for induction of synthetic lethality in tumor cells producing 2HG: qHTS for the HT-1080-IDH1KD cell line. HT-1080 IDH1 knockdown viability, ATP luminescence, 48 h. 360,000 tested, 2% active. Potency, µM (top dose mostly 46.1 µM), hits mostly cytotoxic
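Knockdown cells (IDH1KD HT-1080) received compounds 2 h after plating at 750 cells/well and were kept 48 h at 37 °C in 5% FBS RPMI. A CellTiter-Glo luminescence read gave % activity for curve fitting.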
DT40 TDP1 no CPT – qHTS for Inhibitors of human tyrosyl-DNA phosphodiesterase 1 (TDP1): qHTS in cells in absence of CPT; DT40 Tdp1-/- hTDP1 cells, no CPT, ATP luminescence, 48 h; Potency, µM (titrated, usually from 46.2 µM), usual class: inhibitors; 420,000 tested, 15% active; also: nearly all actives have a fitted effect of over 55% in size
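Readout: luminescence from CellTiter-Glo after 30 min in the dark at RT. Cells: DT40 Tdp1-/- with stable hTDP1, 400/well. Exposure: compounds alone, ≥48 hr, 37 °C.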
ELG1 repair inh – qHTS screen for small molecules that inhibit ELG1-dependent DNA repair in human embryonic kidney (HEK293T) cells expressing luciferase-tagged ELG1. HEK293T ELG1-luciferase reporter, luminescence, 16 h; DNA damage induced by 5-fluorouridine. Potency, µM (series often up to 46.1 µM), actives largely listed as inhibitors. 330,000 tested, 2.3% active. AID 504467, 2011; also: nearly all actives have a fitted effect of over 55% in size
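Quantitative HTS, concentration-response format. 2,000 cells/well co-treated with 5-fluorouridine and compound, 16 hr in 5% CO2 at 37 °C; ONE-Glo luminescence read after 30 min.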
Hits are given with their value; 0 = inactive; ? = inconclusive; - = no result given; [ ] = remark or other dose. Unless noted, calls follow the shape of the dose curve; as a rule, active = well fitted curve in the direction sought with a large enough effect; inconclusive = small, poorly fitted or top-dose-only effect, or another doubt; inactive = no such curve, though single readings can be large; an effect the other way counts as inactive or inconclusive.

SMILES	HT1080-NT tox	DT40 TDP1 CPT	IL-1B inflam inh	HT1080 IDH1KD tx	DT40 TDP1 no CPT	ELG1 repair inh
CN(CC(=O)Nc1ccc(OC(F)(F)F)cc1)C(=O)c1ccccc1SCC(=O)N1CCCC1	0	23µM	0	0	?	-
Cc1ccc(-c2c[n+](CC(=O)Nc3c(C)cccc3C)c3n2CCC3)cc1	0	?	-63.6	0	?	?
O=C(NCCC1=CCCCC1)c1ccc2c(c1)N(Cc1ccccc1)C(=O)CS2	?	?	?	0	21µM	?
C(=N\Nc1ccccn1)/c1ccc2c(c1)OCCO2	0	0	-69	0	?	?
Cc1cccc2sc(N(CCCN(C)C)C(=O)COc3ccc(Cl)cc3)nc12	?	?	-60	?	?	0
COc1ccc(C)cc1NC(=O)CSc1nc2ccccc2nc1N1CCCCC1	0	?	0	0	?	?
O=C(COC(=O)c1cccc(Br)c1)Nc1ccc2[nH]c(=O)[nH]c2c1	0	0	0	0	0	0
COC(=O)c1ccc2c(c1)sc(=NC(=O)CCS(=O)(=O)c1ccccc1)n2C	0	?	0	0	?	0
CCOc1ccccc1NC(=O)/C(C#N)=C/c1c(C)nn(-c2ccc(F)cc2)c1Cl	0	13µM	0	0	0	0
Cc1cc(N/N=C/c2ccccc2)nc(N)n1	0	0	0	0	0	?
CC(=O)N1CCC(C(=O)N2c3ccccc3N=C(c3ccc(C(F)(F)F)cc3)C2C(=O)NC(C)C)CC1 (stereo not drawn)	0	0	0	0	0	-
CCOC(=O)c1c(C)[nH]c(CCC(=O)NCc2ccccc2C)c1C	-	?	-	-	13µM	-
CCOC(=O)CN(C(=O)CSc1nnc2c(n1)[nH]c1ccc(F)cc12)c1ccccc1	0	21µM	?	0	?	?
Cc1ccccc1CC1(CO)CCCN(C(=O)c2ccc3ncccc3c2)C1 (stereo not drawn)	0	6.5µM	0	0	15µM	0
c1ccc(CSc2ccc3nnc(-c4ccccn4)n3n2)cc1	0	?	0	0	21µM	0
CC(C)(C)C(C(=O)Oc1ccccc1)c1ccccc1 (stereo not drawn)	0	?	0	0	?	?
CC1(C)c2ccccc2C(=O)c2ccccc21	0	0	0	0	?	-
Cc1cc(Nc2ccc3c(c2)OCCO3)c2cc(Cl)ccc2n1	0	?	-116	0	15µM	?
C[N+](C)(C)c1ccc(/C=C/c2ccnc3ccccc23)cc1	-	0.79µM	-	-	0.63µM	-
O=C(CNCc1ccc(F)cc1)Nc1cc(S(=O)(=O)N2CCOCC2)ccc1Cl	0	?	0	0	?	?
CCN(CC)C(=O)Cn1ncc2c([nH]c3ccccc32)c1=O	-	0	-	-	0	-
CCOc1ccccc1NC(=O)N1CCN(Cc2nc3ccc(C)cc3o2)CC1	-	0	-	-	0	-
Cc1nccc(-c2cccc(N/N=C(\C#N)C(=O)c3ccccc3)c2)n1	?	21µM	0	?	10µM	15µM
COc1cccc(-c2csc(N3CCN(C(=S)Nc4ccc(Cl)cc4)CC3)n2)c1	0	?	-82	0	?	?
O=C(NCc1ccco1)/C(=C\c1ccco1)NC(=O)c1ccco1	0	0	0	0	0	?
SMILES	HT1080-NT tox	DT40 TDP1 CPT	IL-1B inflam inh	HT1080 IDH1KD tx	DT40 TDP1 no CPT	ELG1 repair inh
COc1ccccc1CC(=O)c1ccc(OCc2ccccc2)cc1	0	?	0	0	?	?
COc1ccc(C(=O)C[n+]2cccc3cc(OC)ccc32)cc1	0	?	0	0	20.6µM	0
CCOc1ccc(NC(=O)CCS(=O)(=O)c2ccc3nc(C)sc3c2)cc1	-	0	-	-	0	-
O=C1C=CC(=O)N1CCCCCCN1C(=O)C=CC1=O	?	1.5µM	-98	?	2.1µM	23µM
O=C(COC(=O)c1cc([N+](=O)[O-])ccc1N1CCOCC1)NCc1ccccc1	0	0	0	0	0	-
CCOC(=O)C1(Cc2cccc(Cl)c2)CCCN(C(=O)CCOC)C1 (stereo not drawn)	0	0	0	0	?	0
C[C@H](NS(=O)(=O)OCC(Cl)(Cl)Cl)C1CC1c1ccccc1 (stereo partly drawn)	0	0	0	0	0	0
C=CCC[C@@H](Cc1ccc(F)cc1)C(=O)OC[C@@H]1CCCN1C(=O)[C@@H](CC=C)CC(=O)N[C@@H](CO)Cc1ccccc1	0	15µM	?	0	16µM	0
COc1ccc(CCN2C(=O)CS/C2=N\NC(=O)c2cccs2)cc1OC	0	?	0	0	?	0
COc1ccc(CCN=C(N)NS(=O)(=O)c2cc(F)ccc2OC)cc1	0	0	0	0	0	0
CC1(C)C(/C=C/C=C/C=C/C=C2\N(CCCCS(=O)(=O)O)c3ccc4ccccc4c3C2(C)C)=[N+](CCCCS(=O)(=O)[O-])c2ccc3ccccc3c21	0	0	-77	0	0	-
CCOCCCn1c(SCC(=O)Nc2ccccc2)nc2ccccc2c1=O	0	?	0	0	?	?
COc1ccc(Cn2c(C(C)C)nc3sc4ccccc4c(=O)c3c2=O)cc1	0	?	?	0	11.6µM	0
CCCc1cnc(NCCNCC(O)COc2ccc(Cl)c(Cl)c2)nc1 (stereo not drawn)	18µM	16µM	-	21µM	16µM	0
C=CCn1c(C)cc(C(=O)COC(=O)c2ccc3c(c2)NC(=O)CS3)c1C	0	?	?	0	16.4µM	?
CCCCNc1nc2c(c(=O)n(Cc3ccc(Cl)cc3)c(=O)n2C)n1C	-	21µM	-	-	16µM	-
O=C(CCNC(=O)c1ccccc1Cl)Nc1nccs1	0	0	0	0	0	0
Cc1ccc2c(c1)C(CCN)C(=O)N2Cc1ccccc1 (stereo not drawn)	0	?	0	0	20.6µM	-
CCCCCCCCCC(=O)N1c2ccccc2NC(=O)C1CC(=O)Nc1ccc(C(=O)O)cc1 (stereo not drawn)	0	0	?	?	0	0
CN1CCc2c(OCC(=O)N3CCCc4ccccc43)cccc2C1=O	0	0	0	0	29µM	0
Cc1ccc2cc(CNC[C@H]3O[C@@H](n4cc(C)c(=O)[nH]c4=O)C[C@@H]3O)c(N3CCOCC3)nc2c1	0	0	0	0	0	-
COc1ccc2c(c1)Cc1cc(NC(=O)c3ccccc3-c3ccccc3C(=O)O)ccc1-2	0	0	0	0	0	-
CC(C)CCNc1nc2c(c(=O)n(Cc3cccc(F)c3)c(=O)n2C)n1C	?	26µM	0	?	?	0
COc1ccc(Cl)cc1C(=O)Nn1c(C)nc2ccccc2c1=O	0	?	0	0	?	0
COc1ccc(/C=C/C(=O)c2cc(Br)ccc2O)cc1OC	0	0	0	0	0	?
CCN(Cc1ccccc1)c1ccc(/C=C/c2ccnc3ccccc23)cc1	-	?	-	-	11.2µM	-
